Our source for the outcome and AC50 values is PubChem BioAssay (EPA / NIEHS).

Calls of active or inactive are those of the source. The calls were made as follows: active = hit-call score of the fitted dose curve at least 0.9, where 1 is the maximum; inactive = score below 0.9.

Usually AC50 stands for the concentration giving half of the maximal activity seen.

The test can be described thus: CCTE_Mundy_HCI_Cortical_Synap_Neur_Matur_NeuriteCount: CCTE's Synaptogenesis and Neurite Maturation Assay in rat cortical cells for Neurite Count, Mundy Lab (AID 2284222). Here is the method:
CCTE_Mundy_HCI_Cortical_Synap&Neurite_Matur is a multiplexed, cell-based-readout assay that uses rat primary cortical cells with measurements taken at 288.33 hours after chemical dosing in a microplate: 96-well plate.CCTE_Mundy_HCI_Cortical_Synap_Neur_Matur_NeuriteCount is one of eight components of the CCTE_Mundy_HCI_Cortical_Synap&Neurite_Matur assay. It measures synaptogenesis and neurite maturation related to number of neurites using High Content Imaging of fluorescently labelled markers.[…] Using a type of morphology reporter, loss -of-signal activity can be used to understand developmental effects.
Cells are plated onto 96 well plates and allowed 2 hr for attachment to the substrate. At days in vitro (DIV) 5, Cytosine Arabinoside (AraC) is added to arrest glial cell growth. Chemicals are dosed and a media change is performed at DIV 7 of differentiation and is continued through DIV 12 when the experiment is terminated. Cells are fixed with […] and Hoechst Dye. Cells are stained using Millipore Mouse anti-MAP2MAB3418 (1:800) and Millipore Rabbit anti-Synaptophysinsc-1750 (1:250) primary antibodies and Alexa Fluor-488 goat anti-mouse and AlexaFluor-546 goat anti-rabbit secondary antibodies to label neuronal cell nuclei, synapses and neurites. A Cellomics ArrayScan VTi HCS Reader is used for automated image acquisition and analysis of neurite outgrowth.
For `CN/C(=N\[N+](=O)[O-])NCc1cnc(Cl)s1`, the outcome was inactive.

As for `C=C(C)CN(CC)c1c([N+](=O)[O-])cc(C(F)(F)F)cc1[N+](=O)[O-]`, the AC50 is 7.75 µM (active).

Regarding `N#CN=C1SCCN1Cc1ccc(Cl)nc1`, the outcome was inactive.

In the case of `COC(=O)N(C(=O)N1CO[C@@]2(C(=O)OC)Cc3cc(Cl)ccc3C2=N1)c1ccc(OC(F)(F)F)cc1`, the molecule was called inactive.

As to `CCOP(=O)(OCC)Oc1nc(Cl)c(Cl)cc1Cl`, the molecule was called inactive.

As to `O=C(Nc1ccccc1-c1ccc(Cl)cc1)c1cccnc1Cl`, the call was inactive.

In the case of `CCN(CC)c1nc(C)cc(OP(=S)(OC)OC)n1`, the result was inactive.

In the case of `CC1(C)C(C=C(Cl)Cl)C1C(=O)OC(C#N)c1cccc(Oc2ccccc2)c1` (stereo not drawn), the result was inactive.

In the case of `COP(=O)(OC)O/C(C)=C/C(=O)N(C)C`, the molecule was called inactive.

Regarding `COP(=S)(OC)SCn1nnc2ccccc2c1=O`, the molecule was classed as inactive.

Consider `CC(C)(C)C(=O)C(Oc1ccc(Cl)cc1)n1cncn1` (stereo not drawn), for which the AC50 is 12.8 µM (active).

Consider `Cc1c(COC(=O)[C@@H]2[C@H](/C=C(\Cl)C(F)(F)F)C2(C)C)cccc1-c1ccccc1`, for which the AC50 was 5.03 µM (active).

With `CS(=O)(=O)c1ccc(C(=O)C2C(=O)CCCC2=O)c([N+](=O)[O-])c1`, the molecule was classed as inactive.

As to `CS(=O)(=O)c1cc(C(F)(F)F)ccc1C(=O)c1cnoc1C1CC1`, the call was inactive.

As to `CO/N=C(/C1=NOCCO1)c1ccccc1Oc1ncnc(Oc2ccccc2Cl)c1F`, the AC50 is 3.45 µM (active).

With `CCSC(=O)N1CCCCCC1`, the result was inactive.

Take `CCNC(=O)NC(=O)C(C#N)=NOC`: the outcome was inactive.

Turning to `CNC(=O)Oc1cccc2ccccc12`, the outcome was inactive.
